According to PubChem BioAssay (EPA / NIEHS):
Records with an inconclusive call do not appear. The source holds several records for some structures; these can differ, active in one and inactive in another. The source made the active and inactive calls. Rule for the calls, unless noted: active = hit-call score of the fitted dose curve at least 0.9, where 1 is the maximum; inactive = score below 0.9.

Test system: SRD5A2 (gene 6716)
Test: CCTE_Deisenroth_5AR_NBTE_ratio: CCTE's 5alpha-reductase NanoBRET Target Engagement Assay - Ratio, Deisenroth Lab (AID 2284322)
Conditions: actives raise or lower the signal
In short: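 SRD5A2-NanoLuc HEK293T; cmpd 10 nM-29.9 uM, 3 h preinc + testosterone tracer 2 h; NanoBRET ratio 650/460; bidirectional fit vs DMSO.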

Q: Which outcome does the source give for CN1C(=O)CC[C@H]1c1cccnc1 here?
A: The outcome was “inactive”.

Q: For CN1C(=O)N(c2ccccc2Br)Cc2cnc(Nc3ccc4c(c3)OCC(CO)O4)nc21 (centres undefined), which outcome is on record?
A: The outcome was “inactive”.

Q: For O=c1[nH]sc2ccccc12, which AC50 is on record?
A: Its AC50 is 75 µM (active).

Q: For O=C(O)Cc1cc(I)c(Oc2ccc(O)c(I)c2)c(I)c1, which AC50 is on record?
A: The AC50 was 77.3 µM (active).

Q: For CN(C[C@@H](CC[N+]12CCC(C3CCCCC3)(CC1)CC2)c1ccc(Cl)c(Cl)c1)C(=O)c1cc(C(F)(F)F)cc(C(F)(F)F)c1, which AC50 is on record?
A: Its AC50 is 76 µM (active).

Q: With CCCCCCCCCCCO as the compound, how does the outcome read?
A: Its outcome is “inactive”.

Q: Which AC50 does the source give for CN(C)c1ccc(C(=C2C=CC(=[N+](C)C)C=C2)c2ccc(N(C)C)cc2)cc1 here?
A: The AC50 was 0.593 µM (active).

Q: With CCCCCCCCOC(=O)c1cc(O)c(O)c(O)c1 as the compound, how does the AC50 read?
A: Its AC50 is 1.59 µM (active).

Q: With CCN(Cc1cccc(S(=O)(=O)O)c1)c1ccc(C(=C2C=CC(=[N+](CC)Cc3cccc(S(=O)(=O)O)c3)C=C2)c2ccccc2S(=O)(=O)[O-])cc1 as the compound, how does the AC50 read?
A: The AC50 was 2.9 µM (active).

Q: With NCc1cccc(C2CCN(C(=O)c3ccc(C#Cc4ccccc4F)o3)CC2)c1 as the compound, how does the outcome read?
A: Its outcome is “inactive”.

Q: For CO[C@H]1/C=C/O[C@@]2(C)Oc3c(C)c(O)c4c(O)c(c(/C=N/N5CCN(C)CC5)c(O)c4c3C2=O)NC(=O)/C(C)=C\C=C\[C@H](C)[C@H](O)[C@@H](C)[C@@H](O)[C@@H](C)[C@H](OC(C)=O)[C@@H]1C, which AC50 is on record?
A: Its AC50 is 54.3 µM (active).

Q: With COc1cc(C(=O)NC2CCN(C)CC2)ccc1Nc1ncc2c(n1)N(C1CCCC1)CC(F)(F)C(=O)N2C as the compound, how does the outcome read?
A: The outcome was “inactive”.

Q: Which outcome does the source give for O=c1c(-c2ccc(O)cc2)coc2cc(O)cc(O)c12 here?
A: The outcome was “inactive”.

Q: What does the source list for CCN(CC)C(=O)c1cc(S(=O)(=O)Cc2ccccc2)c(N2CCC(c3ccccc3)CC2)cc1N(CC)CCN(C)C?
A: AC50: 17.3 µM (active); outcome: inactive

Test system: not listed separately
Test: TAMU_PeakParms_SingleDonor1434_Asystole: Texas A&M University (TAMU) 1.5-hr Human Induced Pluripotent Stem Cell (iPSC)-derived Cardiomyocytes Calcium (Ca+2) Flux Assay for Cardiotoxicity: Asystole (quiescence of beating) (AID 2284328; active = hit-call score of the fitted dose curve at least 0.9, where 1 is the maximum)
Conditions: not given
In short: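 Human iPSC-derived cardiomyocytes (donor 1434) were exposed to 0.2, 1, 10 and 100 uM compound in 0.5% DMSO for 90 min at 37C. Ca2+-dye fluorescence gave average peak frequency; POD is EC95, a 95% beat-rate drop versus DMSO.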

Q: Which outcome does the source give for CCCOC(=O)c1cc(O)c(O)c(O)c1 here?
A: The outcome was “inactive”.

Q: With CC/C(=C(/CC)c1ccc(O)cc1)c1ccc(O)cc1 as the compound, how does the outcome read?
A: The outcome was “inactive”.

Q: With CN(C)c1ccc(C(=C2C=CC(=[N+](C)C)C=C2)c2ccc(N(C)C)cc2)cc1 as the compound, how does the AC50 read?
A: Its AC50 is 0.589 µM (active).

Q: Which outcome does the source give for CC(C)(c1cc(Br)c(O)c(Br)c1)c1cc(Br)c(O)c(Br)c1 here?
A: Its outcome is “inactive”.

Q: With c1ccc2ccccc2c1 as the compound, how does the outcome read?
A: Its outcome is “inactive”.

Test system: Brachyury (BRA) Protein Expression, Deisenroth Lab, TBXT (gene 6862)
Test: CCTE_Deisenroth_DEVTOX-GLR_legacy_Bra: (Legacy) CCTE's DevTox GLR-Endo Assay Evaluation of Brachyury (BRA) Protein Expression, Deisenroth Lab (AID 2284329)
Conditions: not given
In short: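 High-content imaging of fixed RUES2-GLR cells after a 48-hour differentiation with two compound exposures yields percent cells whose Bra signal exceeds pluripotent control median by 5x BMAD; values are baseline-corrected to DMSO.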

Q: With CC/C(=C(/CC)c1ccc(O)cc1)c1ccc(O)cc1 as the compound, how does the AC50 read?
A: The AC50 was 1.3 µM (active).

Q: For CCCCOC(=O)c1ccc(O)cc1, which AC50 is on record?
A: The AC50 was 100 µM (active).

Q: With CO[C@H]1/C=C/O[C@@]2(C)Oc3c(C)c(O)c4c(O)c(c(/C=N/N5CCN(C)CC5)c(O)c4c3C2=O)NC(=O)/C(C)=C\C=C\[C@H](C)[C@H](O)[C@@H](C)[C@@H](O)[C@@H](C)[C@H](OC(C)=O)[C@@H]1C as the compound, how does the AC50 read?
A: The AC50 was 89.7 µM (active).

Q: For OCCO, which outcome is on record?
A: Its outcome is “inactive”.
